Sampled rows, rich in hits. Any-hit rate of the full collection: about 3.2%.
MsrA inhibitor – inhibitors of bovine MsrA. purified bovine MsrA, absorbance read-out. inhibition, % at 15.5 µM. 360,000 tested, 0.75% active. AID 651718; in the data active = inhibition above about 4.5%;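 also: 0% = vehicle wells with enzyme and 100% = reference inhibitor wells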
NadD block – blocks S. aureus nicotinate mononucleotide adenylyltransferase. purified NadD enzyme, colorimetric absorbance read-out. inhibition, % at 20 µM. 360,000 tested, 0.78% active. AID 602399; in the data active = inhibition above about 26%
DAGLB inh – blocks human DAGLB lipase activity. Q8NCG7. HEK293T DAGLB membrane lysate, EnzChek fluorogenic substrate. inhibition, % at 5.17 µM. 340,000 tested, 0.059% active. AID 504411; in the data active = inhibition above about 34%;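 also: 0% = enzyme with vehicle and 100% = wells lacking enzyme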
Target sequence (Q8NCG7 whole entry, looked up): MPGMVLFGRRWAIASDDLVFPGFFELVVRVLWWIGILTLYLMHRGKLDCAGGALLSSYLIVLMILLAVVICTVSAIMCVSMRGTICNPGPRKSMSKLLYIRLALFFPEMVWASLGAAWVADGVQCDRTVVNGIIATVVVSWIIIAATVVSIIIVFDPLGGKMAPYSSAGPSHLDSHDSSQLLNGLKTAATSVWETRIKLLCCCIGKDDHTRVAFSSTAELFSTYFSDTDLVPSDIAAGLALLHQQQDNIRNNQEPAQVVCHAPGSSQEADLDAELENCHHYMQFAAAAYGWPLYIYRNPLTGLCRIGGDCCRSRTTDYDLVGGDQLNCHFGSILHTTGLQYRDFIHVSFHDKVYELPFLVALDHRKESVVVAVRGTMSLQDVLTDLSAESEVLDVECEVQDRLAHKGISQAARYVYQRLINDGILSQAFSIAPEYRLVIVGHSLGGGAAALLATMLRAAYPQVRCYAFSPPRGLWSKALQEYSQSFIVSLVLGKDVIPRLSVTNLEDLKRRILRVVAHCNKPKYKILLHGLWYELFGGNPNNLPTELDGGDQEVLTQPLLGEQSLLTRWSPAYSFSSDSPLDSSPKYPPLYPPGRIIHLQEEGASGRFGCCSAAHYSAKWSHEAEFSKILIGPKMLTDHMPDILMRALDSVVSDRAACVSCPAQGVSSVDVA
bovine MsrA act – activators of bovine methionine sulfoxide reductase A. 360,000 tested, 0.3% active. activation, % at 10.6 µM. purified bovine MsrA, absorbance read-out; in the data active = activation above about 7.5%;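 also: 0% = vehicle and 100% = reference activator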
DSG3 Ab inh – inhibitors of pemphigus antibody binding to human desmoglein-3; P32926; DSG3-coupled beads, scFv-anti-DSG3-GFP binding, flow cytometry; hits give low values; binding (percent of control), % at 10 µM; 310,000 tested, 0.48% active;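 active = binding more than 3 SD below its plate's average and above zero; inconclusive = below that plate limit but binding exactly zero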;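 also: hits lower antibody fragment binding to DSG3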
rCAG binder – r(CAG) repeat RNA binding; TO-PRO-1 dye displacement fluorescence; inhibition, % at 3 µM; 370,000 tested, 1.3% active; AID 651821;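 active = inhibition above the plate cutoff, the mean of all test compounds on that plate plus 3 SD, cut at about 35% in these data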;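 also: 0% = DMSO alone and 100% = 100 µM mitoxantrone as full dye displacement; higher means more dye released from RNA so lower well fluorescence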
Starred values were filed as active, the others as inactive; u = inconclusive; x = no result shown.

SMILES	MsrA inhibitor	NadD block	DAGLB inh	bovine MsrA act	DSG3 Ab inh	rCAG binder
COCCN1C(=O)COc2ccccc2C1C(=O)NCc1ccccc1 (stereo not drawn)	-1	5	x	-3	x	4
O=C(CNC(=O)c1ccccc1)N/N=C/C=C/c1ccccc1	2	-1	-2	-5	103	-3
COc1cc2c(cc1NC(=O)Nc1ccccc1)oc1ccccc12	3	-5	-1	-2	112	35*
FC(F)(F)c1cccc(NC(=S)Nc2ccc(Cl)c(Cl)c2)c1	-1	1	x	-3	100	5
Cc1cc(C)cc(NC(=O)OC2CC3CC2[C@H]2CCCCN2[C@H]3C)c1 (stereo partly drawn)	x	x	x	x	x	4
Cn1cc(/C=C2\SC(=S)N(NC(=O)c3ccccc3Cl)C2=O)c2ccccc21	2	40*	-15	-5	113	16
COc1ccc(NC(=O)/C=C/c2cccc(F)c2)cn1	0	-4	-1	0	115	-8
Cc1ccccc1C(=O)NCCCc1ccccc1	1	-2	0	-2	102	-1
Cc1ccc(NC(=O)CN2C(=O)N/C(=C/c3cc(C)n(-c4cccc(C(=O)O)c4)c3C)C2=O)cc1	5	7	8	-5	96	71*
O[C@H](COc1cccc(C(F)(F)F)c1)CN1CCC(C(O)(c2ccccc2)c2ccccc2)CC1	x	x	x	x	x	-3
c1cc2c(cc1Nc1nc(-c3ccc4c(c3)OCO4)cs1)OCCO2	1	40*	-2	-2	u	13
C[C@@H]1CN(c2ccc(N3CCNC[C@@H]3C)cc2C#N)C[C@H](C)O1	1	x	x	x	x	0
CCC1Nc2ncnc(N3CCN(c4ccccc4)CC3)c2N(Cc2ccc(Br)cc2)C1=O (stereo not drawn)	0	10	8	-3	99	1
COc1ccc(C(=O)Nc2ccc3c(c2)C(=O)N(C)[C@H]2CC[C@H](CC(=O)NCC4CC4)O[C@@H]2CO3)cc1	x	x	x	x	x	3
C=C1CCC2C(C)(C(=O)O)CCCC2(C)C1CCC(CO)CCO (stereo not drawn)	-1	2	x	-1	x	8
O=C(Nc1c(C(=O)Nc2ccccc2)cnn1-c1ccccc1)c1ccco1	-1	-4	-1	-3	102	4
O=C(O)c1cccc(-n2cccc2/C=C/[N+](=O)[O-])c1	0	0	0	-4	24*	13
O=C(Nc1cccc(C(=O)O)c1)/C(=C/c1ccccc1)NC(=O)c1cccc(Br)c1	2	5	10	-3	101	19
CCC(c1nnnn1-c1c(C)cccc1C)N1CCN(c2ccccn2)CC1 (stereo not drawn)	1	-7	x	-2	x	1
COC(=O)[C@H](CC(C)C)N(Cc1cn(Cc2ccc(C)cc2)nn1)S(=O)(=O)c1ccccc1Br	x	x	x	x	x	2
COc1cccc2cc(-c3nnc(-c4ccccc4)o3)c(=O)oc12	2	1	-5	-13	92	4
Cc1cc(C(=O)OCCCN(C)C2CN(Cc3cn(Cc4ccccc4C(F)(F)F)nn3)S(=O)(=O)C2)no1 (stereo not drawn)	x	x	x	x	x	2
CNC(=O)c1cc(Oc2ccc(NC(=O)c3[nH]c(-c4ccccc4)c4c3C(=O)N(C)C4=O)cc2)ccn1	0	8	x	-2	x	4
CCc1ccc(/C=C2/SC(=S)N(CC(=O)Nc3nc4ccccc4s3)C2=O)cc1	0	50*	5	13*	102	27
COc1cccc(N2CCN(C(=O)CSc3nc4ncccc4[nH]3)CC2)c1	x	x	x	x	x	3
SMILES	MsrA inhibitor	NadD block	DAGLB inh	bovine MsrA act	DSG3 Ab inh	rCAG binder
c1csc(-c2nc3c4ccccc4c4ccccc4c3[nH]2)c1	1	25	6	2	104	60*
CCC(C)CN1C(=O)CSCC1(C)C(=O)NC(C)C (stereo not drawn)	0	x	x	x	x	2
COC(=O)c1c(C)oc2ccc(N(C(C)=O)S(=O)(=O)c3ccccc3)cc12	2	-8	-1	-10	93	1
CCC(=O)OC1(C)C(=O)C2=COC(c3ccc(OC)cc3)=CC2=C(Br)C1=O (stereo not drawn)	1	4	17	10*	94	16
COc1cc(/C=N/Nc2nnc3c(n2)[nH]c2ccccc23)ccc1O	4.6*	-1	-1	-3	92	14
COc1ccc(S(=O)(=O)Nc2cccc(-c3ccc(N4CCCCCC4)nn3)c2)cc1OC	0	23	1	-4	x	12
O=C(NCc1ccccc1F)C1C2C=CC3(CN(Cc4ccccc4)C(=O)C13)O2 (stereo not drawn)	x	x	x	x	x	-1
COc1ccc2c(c1)c(=O)oc1c(C)c(OC(C)C(=O)N[C@@H](Cc3c[nH]c4ccc(O)cc34)C(=O)O)ccc12 (stereo partly drawn)	1	8	2	-9	100	69*
Cc1ccc(C(=O)N/C(=C/c2ccc(N(C)C)cc2)C(=O)NCC2CCCO2)cc1 (stereo not drawn)	3	-2	-2	-9	35*	-2
Cc1cccc(C)c1NC(=O)C(c1ccc(-c2ccccc2)cc1)n1c(=O)c(-c2ccco2)nc2ccccc21 (stereo not drawn)	-1	x	x	x	x	41*
Cc1cc(C(=O)N/N=C/c2ccc(-c3ccc([N+](=O)[O-])cc3C)o2)n[nH]1	0	22	7	0	96	6
CC(=O)NC(c1ccccc1)c1nc(-c2cnc3ccccc3c2)cs1 (stereo not drawn)	1	-7	x	0	x	3
CCOc1ccc2c(c1)C(NC(C)=O)C(=O)N2CCN1CCOCC1 (stereo not drawn)	0	14	7	-8	81*	1
CCCn1c(C(C)Nc2nc(-c3ccc(C)cc3)cs2)nc2cc(Cl)c(Cl)cc21 (stereo not drawn)	0	17	-2	-2	100	2
O=C(Nc1ccc(OCC(F)(F)C(F)F)cc1)c1ccncc1	-1	1	-2	-1	-13*	2
CCn1cc(C(=O)N2CCN(Cc3ccc(C)cc3)CC2)c(=O)c2ccc(C)nc21	x	x	x	x	x	4
CCn1c(O)c(/C=C/C=C/C=Nc2ccccc2)sc1=S	1	4	5	-2	98	19
O=C(Cc1ccccc1)Nc1nnc(-c2cccnc2)s1	x	x	x	x	x	1
O=C(Nc1nc2c(cc3c4c(cccc42)CC3)s1)c1ccccc1Cl	4.6*	7	-2	-12	x	16
Cc1ccc(S(=O)(=O)N2CCN(c3ccc(C(F)(F)F)cc3[N+](=O)[O-])CC2)cc1	0	1	-2	-2	67*	0
C[C@@H]1CCCCO[C@@H](CN(C)C(=O)CCCN(C)C)[C@@H](C)CN([C@H](C)CO)C(=O)c2cc(N(C)C)ccc2O1	1	-10	x	0	x	2
Cc1ccc(COc2ccc(/C=N/NC(=O)c3ccc(CN4CCOCC4)cc3)cc2)cc1	0	-7	-1	-3	81	-3
Cc1ccc(SCCCCN2CCOCC2)cc1	-1	-7	2	-3	50*	-8
O=[N+]([O-])c1cc(Cl)ccc1Nc1ccccc1	x	-4	8	-12	107	x
Cc1ccc(NC(=O)CSc2nnc(NC(=O)c3ccco3)s2)cc1	1	8	2	-4	5.9*	1
Nc1c(-c2ccccc2)cnc2cc(-c3ccccc3)nn12	0	-5	-9	0	80*	-2
CSc1nnc2c(n1)c(C)nn2-c1cccc(C)c1	3	1	-2	-2	86*	3
COc1ccc(/C=C/C(=O)NC(=S)Nc2cc([N+](=O)[O-])ccc2O)cc1OC	1	6	14	-4	85*	52*
